# Measurements as given in PubChem BioAssay (EPA / NIEHS).
# Calls of active or inactive are those of the source. Rule for the calls: active = hit-call score of the fitted dose curve at least 0.9, where 1 is the maximum; inactive = score below 0.9.
# Read-out: Monokine induced gamma interferon (MIG), CXCL9 (gene 4283)
# Assay: BSK_BE3C_MIG: BioMAP Diversity Plus: BE3C Assay for Monokine induced gamma interferon (MIG) Biomarker Activity (AID 2283035)
# Conditions: primary human bronchial epithelial cells; actives raise or lower the signal
# Method: BSK_BE3C is a cell-based, multiplexed-readout assay that uses bronchial epithelial cell, a human lung primary cell, with measurements taken at 24 hours after chemical dosing in a 96-well plate.BSK_BE3C_MIG is an assay component measured in the BSK_BE3C assay. It measures MIG antibody related to regulation of gene expression using ELISA technology.Data from the assay component BSK_BE3C_MIG was analyzed into 1 assay endpoint. This assay endpoint, BSK_BE3C_MIG, was analyzed with bidirectional fitting relative to DMSO as the negative control and baseline of activity. Using a type of binding reporter, gain or loss-of-signal activity can be used to understand changes in the signaling as they relate to the gene CXCL9. Furthermore, this assay endpoint can be referred to as a primary readout, because this assay has produced multiple assay endpoints where this one serves a signaling function. To generalize the intended target to other relatable targets, this assay endpoint is annotated to the cytokine intended target family, where the subfamily is chemotactic factor.
# The levels of cell surface (or secreted, indicated by the prefix "s") biomarker endpoints were measured by ELISA. Overt cytotoxicity to cells in confluent adherent cultures (all systems other than the BT system) was assessed by measuring total protein levels using sulforhodamine B (SRB) staining in parallel cultures at the time of biomarker measurements, indicated as SRB endpoints. For proliferation assays for adherent cell types, individual cell types are cultured at sub-confluence and relative cell numbers quantified by SRB staining at time points optimized for each system (48 h: 3C and CASM3C systems; 72 h: BT and HDF3CGF systems; 96 h: SAg system). SRB was performed by staining cells with 0.1% SRB after fixation with 10% TCA and reading wells at 560 nm.Viability and proliferation of PBMC (T cells) was quantified by Alamar Blue reduction for the SAg and BT systems. For PBMC viability (referred to as PBMC Cytotoxicity within the assay endpoint names), cells were plated (75,000/well in a 96-well plate) and then chemical samples added for 1 h before addition of activators, SEB and TSST-1 (20 ng/mL final concentration each). Cells were incubated for 90 h. Then, Alamar Blue (20 uL/well) (Invitrogen, Cat DAL1100) was added for 6 h, and the plates were read with a fluorescence microplate reader at 546/580 nm (excitation/emission). For PBMC proliferation, cells were plated and activated as above but incubated for only 16 h prior to addition of Alamar Blue. Plates were read after 6 h.
Compound,outcome,AC50
CCCCSP(=O)(SCCCC)SCCCC,inactive,–
CCOP(=S)(Oc1cnc(C(C)(C)C)nc1)OC(C)C (stereo not given),inactive,–
N#CSCSC#N,inactive,–
C#CCC1=C(C)C(OC(=O)C2C(C=C(C)C)C2(C)C)CC1=O (stereo not given),inactive,–
Cc1ccn2nc(S(=O)(=O)Nc3c(F)cccc3F)nc2n1,inactive,–
CC(Oc1cccc(Cl)c1)C(=O)O (stereo not given),inactive,–
CCC(CC)Nc1c([N+](=O)[O-])cc(C)c(C)c1[N+](=O)[O-],inactive,–
COc1cccc(C(=O)NN(C(=O)c2cc(C)cc(C)c2)C(C)(C)C)c1C,inactive,–
CC(C1CC1)C(O)(Cn1cncn1)c1ccc(Cl)cc1 (stereo not given),inactive,–
COP(=O)(NC(C)=O)SC (stereo not given),inactive,–
CCc1cccc(CC)c1N(COC)C(=O)CCl,inactive,–
COc1cc(OC)nc(Sc2cccc(Cl)c2C(=O)O)n1,inactive,–
COP(=O)(OC)OC(Br)C(Cl)(Cl)Br (stereo not given),–,30.8 µM (active)
CCOP(=O)(NC(C)C)Oc1ccc(SC)c(C)c1 (stereo not given),inactive,–
COc1ccc(C(=CC(=O)N2CCOCC2)c2ccc(Cl)cc2)cc1OC,inactive,–
CCOC(=O)CC(SP(=O)(OC)OC)C(=O)OCC (stereo not given),inactive,–
CNC(=O)ON=C(C)SC,inactive,–
CCOC(=O)COc1cc(-c2nn(C)c(OC(F)F)c2Cl)c(F)cc1Cl,inactive,–
CNC(=O)ON=C(SC)C(=O)N(C)C,inactive,–
CC1=NNC(=O)N(/N=C/c2cccnc2)C1,inactive,–

Compound,outcome,AC50
CCCSP(=O)(OCC)Oc1ccc(Br)cc1Cl (stereo not given),inactive,–
C#CC(C)(C)NC(=O)c1cc(Cl)cc(Cl)c1,inactive,–
CC(COc1ccc(Oc2ccccc2)cc1)Oc1ccccn1 (stereo not given),inactive,–
CCC(=NOC/C=C/Cl)C1=C(O)CC(C2CCOCC2)CC1=O (stereo not given),inactive,–
CCCCOC(=O)c1ccccc1C(=O)O,inactive,–
CCOP(=S)(OCC)Oc1ccc2c(C)c(Cl)c(=O)oc2c1,inactive,–
CCOP(=S)(OCC)SCCSCC,inactive,–
CCCCOC(=O)[C@@H](C)Oc1ccc(Oc2ccc(C#N)cc2F)cc1,inactive,–
CCCCN(CC)c1c([N+](=O)[O-])cc(C(F)(F)F)cc1[N+](=O)[O-],inactive,–
FC(F)C(F)(F)OCC(Cn1cncn1)c1ccc(Cl)cc1Cl (stereo not given),inactive,–
CC1(C(=O)Nc2ccc(O)c(Cl)c2Cl)CCCCC1,inactive,–
CCNc1nc(Cl)nc(NC(C)(C)C#N)n1,inactive,–
CN(C)[C@@H]1C(=O)C(C(N)=O)=C(O)[C@@]2(O)C(=O)C3=C(O)c4c(O)cccc4[C@@](C)(O)[C@H]3[C@H](O)[C@@H]12,inactive,–
Nc1nc(N)nc(NC2CC2)n1,inactive,–
Cc1nn(-c2cc(NS(C)(=O)=O)c(Cl)cc2Cl)c(=O)n1C(F)F,inactive,–
CCCOc1nn(C(=O)NS(=O)(=O)c2ccccc2C(=O)OC)c(=O)n1C,inactive,–
CNC(=O)Oc1cccc2c1OC(C)(C)O2,inactive,–
CC(=NC#N)N(C)Cc1ccc(Cl)nc1,inactive,–
CCOP(=S)(OCC)OC(Cl)C(Cl)(Cl)Cl (stereo not given),inactive,–
CCOP(=S)(OCC)Oc1ccc([N+](=O)[O-])cc1,inactive,–
